Assay results from the supplement of paper PMC6555819.

Tests used:
Assay in all cases: PBM binding z-score (relative to random genomic background probes); higher = stronger binding; sequences stand for … in GC…GCGATTGACAGCGTAGAATGAAGG
[1] = test system: PPARg:RXRa DBDmut IVT, anti-RXR (DBD mutation: RXRa K156A/R161A, NR concentration 270 nM, RXRa partner concentration 90 nM)
Method in brief: (§1)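 Binding z-scores take random background probes as their reference. They come from custom Agilent 4×180K protein-binding microarrays incubated 1 h with ligand-free nuclear receptor dimers, with antibodies against each partner (one per run) detecting binding. Scanned fluorescence was regression-normalized.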

[2] = test system: PPARg:RXRa IVT, anti-PPARg (NR concentration 270 nM, RXRa partner concentration 90 nM)
Method in brief: as §1

[3] = test system: PPARg DBDmut:RXRa IVT, anti-PPARg (DBD mutation: PPARg1 K132A/R137A, NR concentration 270 nM, RXRa partner concentration 90 nM)
Method in brief: as §1

[4] = test system: PPARg DBDmut IVT, anti-PPARg (DBD mutation: PPARg1 K132A/R137A, NR concentration 270 nM)
Method in brief: as §1

[5] = test system: PPARg homodimer (NR concentration 180 nM)
Method in brief: as §1

[6] = test system: PXR:RXRa (NR concentration 270 nM, RXRa partner concentration 90 nM)
Method in brief: as §1

[7] = test system: PXR homodimer (NR concentration 270 nM)
Method in brief: as §1

[8] = test system: RARa:RXR (NR concentration 270 nM, RXRa partner concentration 90 nM)
Method in brief: as §1

[9] = test system: RARa homodimer (NR concentration 270 nM)
Method in brief: as §1

[10] = test system: RARb:RXRa (NR concentration 270 nM, RXRa partner concentration 90 nM)
Method in brief: as §1

[11] = test system: RARb homodimer (NR concentration 270 nM)
Method in brief: as §1

[12] = test system: RARg:RXRa (NR concentration 270 nM, RXRa partner concentration 90 nM)
Method in brief: as §1

[13] = test system: RARg homodimer (NR concentration 270 nM)
Method in brief: as §1

[14] = test system: RXRa DBDmut IVT, anti-RXR (DBD mutation: RXRa K156A/R161A, NR concentration 90 nM)
Method in brief: as §1

[15] = test system: RXRa homodimer (NR concentration 180 nM)
Method in brief: as §1

[16] = test system: THRa:RXRa (NR concentration 90 nM, RXRa partner concentration 90 nM)
Method in brief: as §1

[17] = test system: THRa homodimer (NR concentration 90 nM)
Method in brief: as §1

[18] = test system: VDR:RXRa (NR concentration 270 nM, RXRa partner concentration 90 nM)
Method in brief: as §1

[19] = test system: VDR homodimer (NR concentration 270 nM)
Method in brief: as §1

Sequence	PBM binding z-score [1]	PBM binding z-score [2]	PBM binding z-score [3]	PBM binding z-score [4]	PBM binding z-score [5]	PBM binding z-score [6]	PBM binding z-score [7]	PBM binding z-score [8]	PBM binding z-score [9]	PBM binding z-score [10]	PBM binding z-score [11]	PBM binding z-score [12]	PBM binding z-score [13]	PBM binding z-score [14]	PBM binding z-score [15]	PBM binding z-score [16]	PBM binding z-score [17]	PBM binding z-score [18]	PBM binding z-score [19]
TAGCCTAGGACAGATCGGGCCAGTATACGCTATA	-0.993	-0.151	-0.673	0.0562	-1.15	-0.732	-0.768	-0.695	-1.42	-0.928	-0.402	-0.336	0.0371	-1.01	-0.257	0.511	-0.623	-0.85	-0.922
ATCGAAAGGTCGAAGGTGGGTATACCCACCCGAA	-0.494	1.52	0.29	0.264	1.05	2.11	-0.101	3.05	-0.341	3.51	2.02	3.9	3.4	0.146	4.23	1.81	-0.334	2.54	0.567
CGTCCAAGGTTAATGCTAGGTCAGTGAAAGCATT	1.24	1.56	0.173	-0.333	1.1	1.81	0.209	2.86	-0.141	2.83	3.14	4.63	2.64	1.27	1.78	3.44	1.31	1.86	0.435
AATACAGGGTCATCGTAGGACAGAGTACGCACAG	2.91	4.34	1.42	1.38	2.54	4.92	0.871	4.82	0.937	4.22	3.3	5.62	5.18	3.38	6.61	4.82	1.71	5.5	4.11
CGTCCAAGTTCATAGGAGGTCAGTGAAGACAGAT	0.698	1.81	0.494	0.544	3.04	6.14	9.37	4.07	1.68	4.14	4.1	4.63	5.14	4.98	3.69	4.73	1.52	5.91	6.53
ATCTCTAGGTAAGACTCAGTCCAGTGAAGAACGC	1.91	1.22	-0.449	2	0.717	-0.0905	0.481	-0.0301	0.973	0.0795	0.112	0.208	0.132	0.459	0.144	0.31	0.282	0.327	0.336
CGAACTAGGTCATAACAGGACAGTGAAGGATGAT	7.75	8.05	5.21	4.58	2.38	2.04	0.386	2.3	0.47	3.38	2.36	3.28	3.91	1.66	2.37	4.04	0.443	1.89	0.892
ACTCGGAGGACAAAGGTCAGACCTACGCCAGTGA	0.683	3.73	0.128	-0.307	3.27	4.16	0.401	5.43	1.5	4.5	4.02	6.08	5.29	1.23	5.81	3.5	0.604	3.52	1.81
AGAATGAGGTTATACGTAGATCGGGGAAGAAAGT	4.33	2.22	0.772	-0.0447	1	1.43	0.718	1.92	0.264	1.58	0.901	1.6	0.926	2.14	2.27	2.12	0.732	1.43	0.909
TTACCAAGGTGAGCTTAGGTCGTTGATCCAACTC	1.61	1.67	-0.375	-0.536	-0.601	1.62	-0.264	0.665	-0.83	1.36	1.27	0.36	0.732	-0.17	0.352	3.88	0.952	0.561	-0.0607
CGAACGAGGGCATGAGTTGAAAGCAAATGCCGAT	2.92	2.09	-0.35	-0.394	0.0525	0.538	-0.57	0.846	-0.757	1.96	0.836	1.52	1.57	2.22	1.19	1.37	-0.313	1.25	1.57
GGACCAAGGTGAATAGGTCGTTGATGAGTAGGCG	1.58	2.18	-0.0535	-0.223	1.34	0.838	0.241	1.74	0.177	2.06	1.93	2.62	1.51	-0.31	1.81	1.91	0.417	0.886	0.294
CCTTACGGGTCACTCCAGGTTATAGAATCGGAGT	2.67	3.47	1.31	0.0238	1.95	5.29	0.455	4.11	0.74	3.68	3.06	4.57	4.54	1.91	4.61	5.18	0.576	4.17	1.39
ATATGTAGGTTATCGTGTCATTCAGTTTGCGCAT	7.74	7.44	2.49	2.15	1.76	1.17	0.812	1.16	0.933	1.32	1.17	0.973	0.988	1.09	1.06	0.907	0.568	2.28	1.53
ATCTCTAGGTAATACTCAGTTCAGTGAAGAACGC	2.77	1.87	1.44	1.47	1.53	1.58	2.24	0.858	2.17	0.79	1.14	0.732	0.671	0.98	0.582	1.37	1.33	1.55	1.89
TCGAGTAGGTTAGGGGCATTGAGAATGGCGTCGA	1.85	1.45	-1.19	-0.696	1.3	0.449	0.233	0.211	-0.562	1.03	0.964	0.14	0.129	0.205	0.572	0.83	0.383	0.491	0.492
TAGCCTAGGTCATTGGTCCAGTATAGTACGCATC	2.05	2.93	0.413	0.614	1.51	1.76	0.043	2.39	0.179	3.58	2.86	3.61	3.82	1.98	2.74	2.84	1.47	2.55	1.51
CAATCTAGGTCAAGAGGTCAAAGTCCGCTTCCCG	8.4	8.71	5.68	4.57	9.94	6.5	3.63	8.3	5.1	5.36	5.66	8.19	7.48	2.79	8.19	4.5	2.95	6.23	5.19
ATATGTAGGTTACATCAGGGTCATTCAGGCTATG	7.19	7.69	2.46	2.26	2.46	4.24	2.65	4.06	1.01	2.77	3.47	4.16	2.29	1.46	4.28	4.05	2.29	5.14	3.17
TTACCAAGGTGAAAGTCGTTGATCCCTCTGTAGA	1.87	2.87	0.179	0.266	-0.0514	0.456	-0.651	1.1	-0.221	1.67	0.704	0.61	0.23	0.0451	1.2	2	0.568	0.25	-0.192
ACTATTAGTTGAGACGAGGGCAGCCGATAGGTTG	0.368	0.416	0.598	0.645	0.479	0.456	-0.0477	0.335	0.445	0.854	0.756	0.374	0.715	0.298	0.449	2.02	0.0606	0.339	0.189
TAGCCAAGGTCATTGGGCCAGTATAGTACGCATC	2.26	4.14	1	0.266	2.22	4.33	1.15	4.03	0.395	5.01	4.21	5.55	5.5	3.08	5.46	4.06	2.04	4.87	3.47
GATACAGTGTCAGCTAGAGGCCAGAGTATGGAAA	-0.588	0.187	0.343	-0.259	-0.286	-0.439	-0.0774	-0.0269	-0.579	0.973	1.01	2.09	0.824	-0.492	0.242	0.131	-0.254	-0.468	-0.198
CCAGACAGGTGAAAGGTAACTCTGTCTGGTACGC	2.33	3.16	0.131	-0.269	0.283	1.16	-0.171	2.16	-0.0874	1.24	0.719	1.24	0.754	0.07	2.07	1.01	-0.229	0.668	0.0648
TAGCCTAGGTCATGCAGGGGCCAGTATAGAAAGC	1.42	2.59	-0.359	-0.442	1.36	2.18	-0.721	3.39	-0.25	3.85	3.35	6.15	4.48	0.31	3.12	3.29	0.474	2.7	0.435
CCTAGCTGGCCAGGGTCACTCAAGCATTTCGCTT	-0.189	-0.187	-0.962	-0.97	0.811	2.53	-0.342	3.04	-0.133	2.35	2.33	3.05	2.03	0.326	3.3	2.88	0.857	2.36	0.994
TCTCGGAGGAGACGAAAGGTCAGAGCTCGACATC	0.912	1.49	-0.00299	-0.844	3.1	3.44	-0.0245	4.57	1.35	3.44	4.19	3.79	3.46	0.134	4.08	2.42	0.0723	1.87	0.0625
CAAACTAGATCAAGGTCAAAGTCGGTTTGTGCCA	3.37	3.93	1.86	-0.496	1.73	4.01	1.98	3.96	0.755	3.92	3.72	3.89	3.29	2.46	4.18	3.88	2.96	4.12	3.73
TCATATAGGTAAATGCTAGGTGAGAGTCCGATCT	3.83	2.57	0.808	0.825	0.0695	0.187	0.158	0.343	0.662	0.218	0.0117	0.257	0.032	1.03	0.42	0.935	-0.108	0.644	0.216
CCTACTGGGCCATTCAGAGGTCATGGATCATATG	4.14	4.64	0.856	0.389	2.93	4.92	0.765	5.46	0.962	3.19	4.22	4.63	3.45	0.21	4.21	3.64	1.55	3.92	2.09
